Measurements taken from PubChem BioAssay (NCI).
This is part of a sample that, as a whole, favours compounds with a hit. Of some 83,000 tested, about 20% had one in any assay.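 Method: cells in 96-well plates; compound added at one concentration; 48 h incubation; percent growth measured; values under 10 scored active.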 Values without a mark were called inactive. The source made the active and inactive calls.

Tested on: HL-60(TB) leukemia
Test: NCI-60 one-dose screen, 48 h (100 = growth as untreated, 0 = no growth, -100 = all killed)
Settings: 10 µM unless noted

Question: For `O=[N+]([O-])c1cccc(/C=N/NC(=S)NC23CC4CC(CC(C4)C2)C3)c1`, which growth is on record?
Answer: The growth was 101%.

Question: How did the growth turn out when `CCC12OC(COc3ccccc3)CN1CCN2c1ccccc1` (centres undefined) was run?
Answer: The growth was 94.7% [100 µM].

Question: With `COc1ccc(-c2cnnn2-c2cc(OC)c3c(c2)OCO3)cc1` as the compound, how does the growth read?
Answer: Its growth is -32% (active).

Question: How did the growth turn out when `CNC(=O)NN` was run?
Answer: Its growth is 64%.
